# Source: PubChem BioAssay (several laboratories)
# Most compounds without a hit are left out; they make up all but 27% or so of the library.
# CYP2C19 activ – activators of human cytochrome P450 2C19. P33261. recombinant CYP2C19, luciferin-H EGE luminescence; hits give high values; 0 = fully inhibited enzyme, 1 = untreated enzyme. activation factor at 5 µM. 96,000 tested, under 10 active. AID 1025;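 active = activation factor of at least 2 at 5 µM in the primary screen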;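 also: 0 = wells with 2.5 mM tranylcypromine and 1 = vehicle-only wells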
# CYP2C19 inhib – human CYP2C19 inhibition | P33261 | CYP2C19 Supersomes, luciferin-H EGE luminescence, 30 min | inhibition, % at 5 µM | 21% of 96,000 active;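 active = CYP2C19 inhibition above a set limit at 5 µM in the primary screen, cut at about 50% in these data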;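 also: plate controls were negative control wells for no effect and 2.5 mM tranylcypromine positive control for full effect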
# CYP2C9 inhib – inhibitors of human CYP2C9; P11712; CYP2C9 Supersomes, luciferin-H conversion, luminescence; inhibition, % at 5 µM; 20% of 96,000 active; AID 777;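 active = blocking of liver enzyme CYP2C9 beyond about 50% at 5 µM, limit read from the data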
# sEH activator – soluble epoxide hydrolase (human) activation | P34913 | purified human sEH enzymatic activity, activator screen | activation, % at 2 µM | 0.04% of 91,000 active | AID 717; in the data active = activation above about 37%
# Target sequence (P34913 whole entry, looked up): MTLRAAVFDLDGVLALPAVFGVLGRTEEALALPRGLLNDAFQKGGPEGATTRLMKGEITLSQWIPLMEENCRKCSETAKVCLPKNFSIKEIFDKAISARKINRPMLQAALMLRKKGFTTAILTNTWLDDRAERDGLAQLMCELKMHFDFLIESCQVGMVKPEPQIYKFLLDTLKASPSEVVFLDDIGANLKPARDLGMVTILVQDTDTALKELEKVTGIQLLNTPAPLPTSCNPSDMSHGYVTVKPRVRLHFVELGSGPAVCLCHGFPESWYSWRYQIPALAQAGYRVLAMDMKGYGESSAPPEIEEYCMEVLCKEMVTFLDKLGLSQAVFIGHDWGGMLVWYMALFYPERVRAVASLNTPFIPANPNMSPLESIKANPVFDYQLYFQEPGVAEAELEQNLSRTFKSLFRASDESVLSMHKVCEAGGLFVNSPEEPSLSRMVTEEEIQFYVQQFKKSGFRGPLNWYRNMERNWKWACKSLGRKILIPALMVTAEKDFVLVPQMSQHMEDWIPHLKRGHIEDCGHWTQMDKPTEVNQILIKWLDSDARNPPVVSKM
# CYP2C9 activ – increases human cytochrome P450 2C9 activity. activation factor at 5 µM. 1.4% of 96,000 active. recombinant CYP2C9, luciferin-H conversion, luminescence; hits give high values; factor 1 = untreated enzyme, 0 = blocked. AID 1024;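 active = activation factor of 2 or more for CYP2C9 at a 5 µM dose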;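 also: 0 = sulfaphenazole-blocked wells and 1 = vehicle-only wells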
# sEH inh – soluble epoxide hydrolase (human) inhibition | P34913 | 0.34% of 91,000 active | recombinant human sEH enzymatic activity assay | inhibition, % at 2 µM; in the data active = inhibition above about 80%
# Numbers without * were called inactive; . = not tested or not shown.
SMILES,CYP2C19 activ,CYP2C19 inhib,CYP2C9 inhib,sEH activator,CYP2C9 activ,sEH inh
Cc1ccc(-c2nnc(N3CCN(C(=O)c4ccco4)CC3)c3ccccc23)cc1,0.3,68.3*,75.9*,.,0.2,.
C/C(=N/OCC(=O)Nc1ccccc1)c1cccs1,0.6,36.3,44.7,8.5,0.6,-6.4
CCCCNC(=O)Nc1ccc(Br)cn1,0.2,81.9*,51.5*,.,0.5,.
COc1ccccc1CO/N=C/c1cccn1-c1nccc(N(C)C)c1C#N,0,98.9*,90.7*,13.8,0.1,-13.7
CCOc1cc(CNCCc2ccc(S(N)(=O)=O)cc2)ccc1OCc1ccccc1,0.7,30.5,18.0,21.5,0.8,-20.6
Cc1onc(-c2c(Cl)cccc2Cl)c1C(=O)n1nnc2ccccc21,0.7,27.4,38.4,-7.1,0.6,9.9
COc1cc(/C=N/NC(=O)c2cccnc2)ccc1OS(=O)(=O)c1ccc(F)cc1,0.3,66.7*,83.4*,-30.3,0.2,30.4
CCS(=O)(=O)N1CCN(S(=O)(=O)c2ccc(F)cc2)CC1,.,.,.,5.2,.,-0.1
CC(NC(=O)Cn1nc(-c2ccccc2)c2ccccc2c1=O)c1ccccc1 (stereo unspecified),0.1,88.6*,24.7,6.5,0.8,-2.9
CN(C)C(/C=C/Nc1ccccc1F)=C(C#N)C#N,0.8,19.2,49.5,.,0.5,.
CCOc1cc(C(=O)NC(C)c2ccncc2)cc(OCC)c1OCC (stereo unspecified),0.2,80.0*,80.5*,4.5,0.2,-2.2
COc1ccc(/C=N/NC(=O)c2cccc([N+](=O)[O-])c2)cc1OC(=O)c1ccc(C)cc1,0.6,35.8,53.8*,-8.8,0.5,8.7
O=C(NNC(=O)c1ccccc1-n1cccc1)c1ccc(Cl)cc1Cl,0.9,13.0,-93.3,1.4,1.9,1.5
Cc1cccc(N(C)S(=O)(=O)c2cccc3nsnc23)c1,0.4,64.2*,-69.9,.,1.7,.
COc1ccc(-c2nc(SCC(=O)Nc3cc(C)on3)n[nH]2)cc1,0.8,22.1,89.0*,9.2,0.1,-7.6
O=C1c2ccccc2S(=O)(=O)N1CC(O)COc1ccc(Br)cc1 (stereo unspecified),0,99.7*,69.4*,-4.5,0.3,4.2
CCN(CC)S(=O)(=O)c1ccc(C(=O)N2CCN=C2SCc2cccnc2)cc1,0.6,38.1,47.7,22.9,0.5,-23.6
CC(=O)N1c2c(cc(Br)cc2S(=O)(=O)N2CCN(c3ccccn3)CC2)CC1C (stereo unspecified),0.7,31.4,67.1*,-13.9,0.3,13.1
O=C(CSc1nnc(NC(=O)CN2CCOCC2)s1)Nc1ccccc1,0.9,5.7,14.1,7.9,0.9,-9.3
O=C(NCC1CCCO1)C1c2ccccc2C(=O)N1C1CCCCCC1 (stereo unspecified),0.9,8.2,1.4,2.2,1,-4.8
CCNc1nc(C)nc2c1oc1ccccc12,1,-3.0,-3.7,0.2,1,0.2
COc1ccccc1CN(Cc1nc2ccccc2c(=O)[nH]1)S(=O)(=O)c1ccc(C)cc1,0.3,69.5*,74.2*,-10.5,0.3,11.0
Cn1c(Sc2ccc(Cl)cc2)c(C=O)c2ccccc21,1,3.9,95.8*,2.3,0,-0.5
O=C(O)c1cccc(COc2ccc(CO)cc2Cl)c1,0,99.0*,93.5*,.,0.1,.
CC1CCCC(NC(=O)COC(=O)c2ccc(N(C)C)cc2)C1C (stereo unspecified),0.2,83.0*,54.3*,-61.4,0.5,61.4
SMILES,CYP2C19 activ,CYP2C19 inhib,CYP2C9 inhib,sEH activator,CYP2C9 activ,sEH inh
COc1ccc2c(c1)C1(Nc3ccccc3C(=O)N1c1ccccc1)C(=O)N2 (stereo unspecified),0.7,27.0,87.1*,-4.8,0.1,4.4
O=C(O)CCC(=O)c1ccc2c(c1)OCCO2,1.2,-15.4,-6.6,.,1.1,.
O=C(/C=C/c1ccccc1)NC(=S)Nc1ccc(N2CCOCC2)c(Cl)c1,1,-1.0,3.7,2.2,1,-0.1
CN(C)c1nn(C(=O)Nc2cccc(C(F)(F)F)c2)cc1-c1ccccc1,0.9,8.4,-15.9,-9.2,1.2,6.9
CCOc1cc(OCC)cc(C(=O)O)c1,1.1,-8.4,2.3,-1.4,1,2.6
CN(C1CCCCC1)S(=O)(=O)c1ccc(NC(=O)c2ccc(Br)o2)cc1,0.1,93.7*,98.4*,-64.5,0,64.6
Cc1cc(NC(c2cccnc2)c2c(C)[nH]c3ccccc23)no1 (stereo unspecified),0.4,62.5*,3.6,.,1,.
COc1ccc(NC(=O)CN2CCN(CC(=O)Nc3ccccc3F)CC2)c(OC)c1,0,97.5*,70.9*,6.7,0.3,-7.4
CCc1cc(OCCCSc2nc(C)cc(=O)[nH]2)ccc1Cl,0.3,69.6*,9.0,-3.8,0.9,6.4
Cc1ccc(OCCCC(=O)Nc2nccs2)cc1,0.5,53.9*,54.7*,4.0,0.5,-5.1
Cc1cc(C(=O)NCc2cccs2)n(-c2ccccc2)n1,0.5,48.5,59.3*,18.3,0.4,-19.8
Cc1ccsc1C1CC(=O)NC2=C1C(=O)CC(C)(C)C2 (stereo unspecified),1.1,-7.5,-6.4,3.6,1.1,-2.4
CCOc1ccccc1-n1c(SCC(=O)Nc2nccs2)nnc1-c1ccoc1C,0.2,76.3*,79.4*,-0.6,0.2,2.1
COC(=O)C(C(=O)Nc1cc(C)on1)C1CCCCCC1 (stereo unspecified),0.4,64.0*,52.3*,-6.2,0.5,9.6
C/C(=N/NC(=O)Cc1cccc2ccccc12)c1cccs1,0.2,76.2*,18.8,-42.1,0.8,42.5
N#CC1=C(N)OC2=C(C(=O)CCC2)C1c1ccsc1 (stereo unspecified),0.4,57.0*,27.6,-0.3,0.7,1.5
Cc1ccc(NC2=C(Cl)C(=O)OC2OC(=O)c2ccco2)c(C)c1 (stereo unspecified),.,.,.,0.7,.,1.6
CCCCNC(=O)CCCn1c(=O)[nH]c2ccc(Br)cc2c1=O,0.9,12.0,11.8,.,0.9,.
O=S(=O)(Nc1ccc2c(c1)OCCO2)c1cccs1,0.7,27.9,22.6,10.8,0.8,-11.2
C(=N\Nc1ncnc2sc3c(c12)CCC3)/c1ccncc1,0.2,83.2*,82.1*,-2.3,0.2,2.2
Brc1cccc(-c2nnc(SCc3nc4ccccc4[nH]3)o2)c1,0.7,31.7,-27.1,-6.0,1.3,5.5
Cc1cc(NC(=O)CN2CCC(n3nnc4cc(C(F)(F)F)ccc43)CC2)no1,0.2,77.5*,85.9*,.,0.1,.
CC1(C)CC(CC(=O)O)(c2ccccc2)CCO1 (stereo unspecified),0.9,5.6,3.3,-3.7,1,3.8
Cc1ccc(-c2csc(=S)n2CC(=O)OCC(=O)NC(C)C(C)C)cc1 (stereo unspecified),0.6,41.9,68.6*,.,0.3,.
O=c1c2ccc(-c3nnc4n3-c3ccccc3SC4)cc2nc2n1CCCCC2,.,.,.,-4.1,.,6.0
O=C(Nc1ccccc1)c1ccc2nc(-c3ccco3)c(-c3ccco3)nc2c1,0.4,61.0*,66.9*,-6.9,0.3,5.0
CCC12CC3CC(C1)CC(C(=O)O)(C3)C2,1.1,-9.7,-6.5,7.6,1.1,-9.2
CC(C)COC(=O)Nc1ccccc1C(=O)N1CCOCC1,0.8,17.7,4.8,14.3,1,-14.2
